From PubChem BioAssay (NCI) come the findings set out here.

About 83,000 compounds went through this panel and 20% of them were active in at least one assay; those are over-represented in the sample as a whole.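 Single-dose data. Exposure time 48 hours. Values below 10 considered active.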 Calls of active or inactive are those of the source.

This assay concerns HL-60(TB) leukemia. Nature of the assay: NCI-60 one-dose screen, 48 h (100 = growth as untreated, 0 = no growth, -100 = all killed). To be noted: 10 µM unless noted.
Turning to `COc1cccc(/C=N\NC(=O)c2ccncc2)c1O`, the growth was 9.43% (active).
For `O=C(Nc1cccc(-n2cc(-c3ccncc3)c(-c3cc(O)cc(Cl)c3)n2)c1)c1ccc(N2CCOCC2)c(C(F)(F)F)c1` the value was -46.4% (active).
For `CCC(C)(C)C(=O)O[C@H]1C[C@@H](C)C=C2C=C[C@H](C)[C@H](CC[C@@H]3CC(SCCN)CC(=O)O3)[C@H]21` (some centres undefined) the value was 37.6% (inactive); for `Cc1cc(O)c(C(C)(C)C)cc1Sc1cc(C(C)(C)C)c(O)cc1C`, -20.9% (active).
For `CC1(C)C(=O)/C(=C\c2ccco2)C[C@]2(C)[C@H]3CC[C@@H]4[C@@H](C(=O)/C=C/c5ccco5)CC[C@@]4(C)[C@]3(C)CC[C@@H]12` the value was 81.6% (inactive); for `C=C1CCC2C3(C)COC(c4ccc(OC)cc4Br)OC3CCC2(C)C1/C=C/C1=CCOC1=O` (centres undefined), 31.8% (inactive).
Consider `COc1cc(/C=C/C(=O)c2nc3cc(F)ccc3nc2C)cc(OC)c1OC`, for which the growth is -45.6% (active).
Take `COCCNC(=O)Cc1cc(-c2ccc(Cl)cc2)n(-c2ccccc2)c1C`: the growth was 66.4% (inactive).
As for `CCN(CC)CCOc1ccccc1C`, the growth was 101% (inactive).
On to `COc1c2ccoc2c(/C=C/C=O)c2oc(-c3ccccc3)cc(=O)c12`, for which the growth is 7.67% (active).
To `COc1cc(Cc2cc(-c3ccccc3)nn(Cc3ccccc3)c2=O)cc(OC)c1OC` belongs 19.3% (inactive); to `Cc1ccccc1N1CCN(C(=S)c2ccccc2)CC1`, 108% (inactive); to `OC(c1ccccc1)(c1ccccc1)c1ccccc1-c1ccccc1`, 82% (inactive).
With `Cc1cc(N2CCOCC2)nc(N(CCCNc2ccnc3cc(Cl)ccc23)Cc2ccco2)n1`, the growth was -26.3% (active).
